Measurements taken from PubChem BioAssay AID651599 (National Center for Advancing Translational Sciences (NCATS), 2012).
Results filed as inconclusive are left out. Calls of active or inactive are those of the source. Calls come from the whole dose curve; as a rule, active = well fitted inhibition curve with a large enough effect; inconclusive = small, poorly fitted or top-dose-only effect; inactive = no such curve, though single readings can be large or run the other way.

Biological target: Tumor susceptibility gene 101 protein (Homo sapiens) (UniProt Q99816)
Sequence (Q99816 whole entry, looked up): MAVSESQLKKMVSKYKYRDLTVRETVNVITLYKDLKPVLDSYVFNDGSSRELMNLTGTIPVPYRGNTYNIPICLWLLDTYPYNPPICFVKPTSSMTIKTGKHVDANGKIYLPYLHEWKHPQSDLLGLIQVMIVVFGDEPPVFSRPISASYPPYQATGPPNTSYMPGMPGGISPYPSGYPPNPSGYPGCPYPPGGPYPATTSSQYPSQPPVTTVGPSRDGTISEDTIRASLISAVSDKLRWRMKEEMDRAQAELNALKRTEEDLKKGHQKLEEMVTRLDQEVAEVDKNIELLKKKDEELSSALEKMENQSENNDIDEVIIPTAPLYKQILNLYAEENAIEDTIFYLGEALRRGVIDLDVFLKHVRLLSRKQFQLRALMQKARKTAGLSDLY
Assay: qHTS Assay for Iinhibitors of HIV-1 Budding by Blocking the Interaction of PTAP/TSG101: Hit Validation in TR assay
Settings: Tsg101 binding domain + Texas Red-labeled PTAP peptide, fluorescence polarization, 20 min; series mostly up to 57.5 µM; activity change, negative = inhibition: at the top concentration
Source text: Stages of the HIV-1 replication cycle, specifically virus assembly and release, provide underexploited targets for the development of novel antiviral inhibitors. The late stages of HIV-1 replication are mediated by the Gag precursor protein, Pr55Gag. Expression of Pr55Gag is both necessary and sufficient for the production of virus-like particles from Gag-expressing cells. The Gag protein hijacks key host proteins involved in endocytic machinery of the host cell to promote endosomal processing and viral budding. The budding process requires a direct interaction between a […] (PTAP) motif in the p6 domain of Gag and the cellular endosomal sorting protein known as Tsg101. In this way, the Gag PTAP motif promotes the host cells to recruit viral particles to the plasma membrane where the new viral particles are released, effectively turning the host cells into viral factories. A fluorescence anisotropy assay has been developed to quantitatively measure the PTAP-Tsg101 interaction which can be used to screen for inhibitors of this interaction.
This hit validation assay is similar to the primary assay but uses the Texas Red label instead of FITC.
NIH Molecular Libraries Probe Production Network [MLPCN]
NIH Chemical Genomics Center [NCGC]
PI Name: Dr. Eric Freed, NCI
Two uL of the Tsg101 binding domain in buffer (10 mM HEPES pH 7.5; 0.15 M NaCl, 0.01% Tween 20; 3 mM EDTA;0.1 mM TCEP) was dispensed into Greiner black MB 1536-well plates (final concentration 10 uM). Then, 23 nL of compounds or DMSO were delivered to each well using a pin tool. Finally, 2 uL of a TR-labeled peptide containing the PTAP motif (1) in the same buffer was dispensed (50 nM final concentration) and the binding was allowed to proceed for 20 min. at r.t. Fluorescent polarization was determined using TR excitation and polarized emission filters on a Perkin Elmer Viewlux.
Keywords: Tsg101, PTAP, Gag, HIV, fluorescent polarization, MLSMR, MLPCN, NIH Roadmap, qHTS, NCGC
% is set by controls: 0 for no effect and ±100 for the full control effect; potency is the fitted concentration of half-maximal effect.

Activity change, negative = inhibition, inactive:
CCOc1cc(/C=C(\C#N)c2nc(-c3cccs3)c(NC(C)=O)s2)ccc1O -11.2%
O=C1c2ccccc2-c2onc3ccc(NCc4ccco4)c1c23 -15.9%
Nc1ccc2nc(-c3ccccc3)c(-c3ccccc3)nc2c1 -4.17%
O=C(Nc1ccccc1F)C(=Cc1sc(N2CCOCC2)nc1-c1ccccc1)C(=O)Nc1ccccc1F 0.0258%
O=C1CCNc2ccc(-c3ccccc3)cc21 13%
N#CC(C(=O)OC1CCCCC1)c1nc2ccccc2nc1N1CCOCC1 (stereo not given) 2.32%
CCN1CCc2c(sc(NC(=O)CSc3ccccc3)c2-c2nc3ccccc3s2)C1 7.92%
Cn1c(=O)c2[nH]c(COc3ccccc3)nc2n(C)c1=O -23.7%
COc1cc(-c2cc(-c3ccc(N)cc3)[nH]c(=O)c2C#N)cc(OC)c1OC -7.76%
CCN(CC)c1ccc(/C=C(/C#N)c2nc3ccc(C)cc3[nH]2)c(OC(C)C)c1 14.1%
Cc1nc(Cl)c2c(n1)NC1=C(O2)C(=O)CCC1 22%
CC(C)(C)OC(=O)NC(Cc1ccccc1)C(=O)N1CCC(C(=O)NCC(=O)Nc2ccc(F)cc2)CC1 (stereo not given) 14.3%
NS(=O)(=O)c1ccc(N=Nc2c[nH]c(=O)c(O)c2)cc1 22.4%
O=C(Nc1nc2c(s1)CN(Cc1ccccc1)CC2)c1cccc(S(=O)(=O)N2CCc3ccccc32)c1 19.5%
O=[N+]([O-])c1cc(Cl)cc(/C=N/n2cnnc2)c1O -10.1%
Cn1c(=O)c2nc3ccc(NC(=O)C(F)(F)F)cc3nc2n(C)c1=O -13.7%
O=C(O)c1cc(O)c2c(c1)C(=O)c1cccc(O)c1C2=O 2.83%
Cc1cccc(NC(=S)NCCC(c2ccccc2)c2ccccc2)c1 -2.24%
CC1CCN(c2ccc3c(c2)S(=O)(=O)c2ccccc2C3=O)CC1 -17.4%
S=C(NCc1ccccc1)Nc1cccc(Cl)c1 -0.728%
Cc1c(C(=O)N(C)c2cccc(C(F)(F)F)c2)sc2nc3n(c(=O)c12)CCCCC3 -10.5%
COc1ccccc1N1C(=O)c2cccc3c(N(C)CCO)ccc(c23)C1=O 20%
Cc1cc(=O)c2c([nH]1)c(C)cc1[nH]c(C)c(C)c12 7.34%
C/C(N)=C(/C#N)C(=O)CSc1ncnc2ccccc12 -2.93%
Cn1c(=O)c(Nc2ccc(O)cc2)c2c3c(cccc31)C(=O)c1ccccc1-2 -2.4%
Cn1c(=O)c(Nc2ccc(Cl)cc2)c2c3c(cccc31)C(=O)c1ccccc1-2 -2.75%
COc1ccc2nc3ccccc3[n+]([O-])c2c1 -10.9%
COc1ccc(-c2cc(C(F)(F)F)c3c(N)c(C(=O)NCCSC)sc3n2)cc1 -20.5%
COc1cc2c(cc1OC)-c1cc3ccc4c(c3c[n+]1CC2)OCO4 -22.7%
COc1ccccc1N1C(=O)C2C(C(=O)c3ccccc3)=NN(c3ccc(C)cc3)C2C1=O (stereo not given) 24.6%
O=C(NCc1cc(C(F)(F)F)ccc1Cl)c1cccc2c1C(=O)c1ccc(N3CCC(Cc4ccccc4)CC3)cc1S2(=O)=O 7.52%
Cc1c2ccccc2nc2c(F)c(N(C)C)c(F)c(F)c12 -4.14%
O=c1oc2c3c4c(cc2c2c1CCC2)OCCN4CCC3 -29.6%
O=C1c2cccc3c([N+](=O)[O-])ccc(c23)C(=O)N1c1ccc(Cl)cn1 -5.67%
O=C(c1ccccc1)c1ccc(O)cc1O -21.9%
Nc1ccc2c3c(cccc13)-c1ccccc1-2 -5.02%
Cn1cc(/C=C(\C#N)C(=O)Nc2ccccc2O)c2ccccc21 -5.56%
COc1ccccc1NC(=O)/C(C#N)=C/c1cc([N+](=O)[O-])ccc1N1CCCC1 -11.4%

Potency, active:
COc1ccc(OC)c(-c2c3cc(O)c(=O)cc-3oc3cc(O)c(O)cc23)c1 32.6 µM
Nc1ccc(-c2c3ccc(=O)cc-3oc3cc(O)ccc23)cc1C(=O)O 36.6 µM
